# Measured values: the supplement of paper PMC10338343
# ± gives the standard deviation.
# What was measured:
# [1] = tested on: MILI (PIWIL2) piRISC loaded with piRNA #1 (26 nt); experiment: pre-steady-state target cleavage rate (min^-1); guide: piRNA #1 5'p-UGAGGUAGUAGGUUGUAUAGUAUCCA; higher = faster piRNA-guided slicing of the target; conditions: auxiliary factor: 500 nM mouse GTSF1
# Method in brief: (§1)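 A transcribed, DNA-blocked target RNA library (0.1 nM) and 1 nM active affinity-purified piRISC bearing one synthetic guide were incubated in HEPES–potassium acetate buffer at 33 °C for 0–8 or 0–960 min, either with or without 500 nM GTSF1 partner protein. Uncleaved targets were sequenced, normalised to depth and to weakly complementary targets, and pooled over three trials, with k3 capped at 0.0001 min^-1. The pre-steady-state cleavage rate was derived with a burst-and-steady-state fit.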
# [2] = tested on: EfPiwi piRISC loaded with piRNA #1 (26 nt); experiment: pre-steady-state target cleavage rate (min^-1); auxiliary factor: 500 nM Ephydatia muelleri Gtsf1; guide: piRNA #1 5'p-UGAGGUAGUAGGUUGUAUAGUAUCCA; MIWI and MILI are mouse PIWI proteins and EfPiwi is from a freshwater sponge; tags in brackets are library labels; higher = faster piRNA-guided slicing of the target
# Method in brief: as §1
Sequence,pre-steady-state target cleavage rate [1],pre-steady-state target cleavage rate [2]
GGAGACCUUACUAUACAACCUACUACGACA,0.119 ± 0.021,
GGAGAGGAUACUAUACAACCUAACUACCUCA,0.0231 ± 0.0035,
GGAGUGGAUACUAUACAACGUACUACCUGA,0.0131 ± 0.0034,
GGAGACCUAUGAUAUCAACCUACAACGUCA,< 0.0001,
GGAGACCUAUGUAUACAACCUACUCCCUCA,0.0316 ± 0.0063,
GGAGAGGAUACUAUACAACGAACUACCUCA,0.0031 ± 0.0019,
GGAGACCUAUGAUAUGAACCUACUUACCUCA,< 0.0001,
GGAGUGGAUACUAUACAAGGAACUACCUCA,0.00353 ± 0.0018,
GGAGUGGAUACAAAACAACCUACUACCUCA,0.12 ± 0.0086,
GGAGACCUAUGAAUACUACCUACAACCUCA,0.00497 ± 0.0016,
GGAGACCUUACUAUACAACCUACAUGCUCA,0.0591 ± 0.012,
GGAGACCUAUGAUAUCAACUUACUACCUCA,0.00319 ± 0.0027,
GGAGACCUAUGAUUAACAACCUACUACCUCA,0.00416 ± 0.0022,
GGAGACCUAUGUAAACAACCUACUACGUCA,0.00279 ± 0.0027,
GGAGACCUAACUAUACAAGCUUCUACCUCA,0.0324 ± 0.01,
GGAGACCUAUCUAUACUACCUACAACCUCA,0.0808 ± 0.009,
GGAGACCUAUGAUUACAAUCUACUACCUCA,0.00319 ± 0.0026,
GGAGACCUAUCUAUACAACCUACUACGCUCA,0.229 ± 0.023,
GGAGUGGAAACUAAACAACCUACUACCUCA,0.201 ± 0.02,
GGAGACCAUACUAUUCAACCUACUACCACA,0.189 ± 0.023,
GGAGAGGAUACUAUACUACCUACUACCACA,0.171 ± 0.016,

Sequence,pre-steady-state target cleavage rate [1],pre-steady-state target cleavage rate [2]
GGAGACCUAUGAUAUGUUGCUACUCCCUCA,< 0.0001,
GGAGACCUUACUAAACAACCUACUACCACA,0.128 ± 0.017,
GGAGACCUUACUAUACUACGUACUACCUCA,0.0307 ± 0.0046,
GGAGACCUAUGUAUUCAACCUACUUCCUCA,0.00515 ± 0.0026,
GGAGACCUAUGAUAUGAACGUACAACCUCA,< 0.0001,
GGAGACCUCACUAUACAACCUACUACCUCA,0.252 ± 0.029,
GGAGACCAUACUAUACAACCUACGACCUCA,0.137 ± 0.018,
GGAGACCUAUGAUAUGAUCCUACUACCACA,< 0.0001,
GGAGAGCAUACAAUACAACCUACUACCUCA,0.206 ± 0.017,
GGAGACCUUACUUUUCAACCUACUACCUCA,0.0874 ± 0.01,
GGAGACCUAACUUUACAACCUACUAGCUCA,0.0363 ± 0.017,
GGAGACCUUUCUAUACAAGCUACUACCUCA,0.159 ± 0.012,
GGAGACGAUUCUAUACAACCUACUACGUCA,0.0993 ± 0.0097,
GGAGACCUUACUAUAAAACCUACUACCUCA,0.16 ± 0.019,
GGAGACGAUUCUAUUCAACCUACUACCUCA,0.231 ± 0.014,
GGAGACCUUAGUAAACAACCUACUACCUCA,0.0245 ± 0.0059,
GGAGACCUAUGUAAACAACCUACUACCUCA,0.0131 ± 0.0032,
GGAGACCUAUGAUUACAACCUACUACCCUCA,0.00361 ± 0.0029,
GGAGACGAAACUAUACAACCUACAACCUCA,0.133 ± 0.031,0.00368 ± 0.0027
GGAGACCUAUCUAUACAACCUACUACCAGA,0.104 ± 0.016,0.00327 ± 0.0026
GGAGAGCAUACUAUACAACCUACUAGCUCA,0.0696 ± 0.016,0.00355 ± 0.0022

Sequence,pre-steady-state target cleavage rate [1],pre-steady-state target cleavage rate [2]
GGAGAGGAUACUAUACAACCUACUACCACA,0.171 ± 0.017,0.00641 ± 0.0021
GGAGAGGAUACAAUACAACCUACUACCUGA,0.0513 ± 0.0087,0.0036 ± 0.0016
GGAGAGGAUACUUUUCAACCUACUACCUCA,0.145 ± 0.011,0.00409 ± 0.004
GGAGACGAUACUAUACAACCUACUAUCCUCA,0.193 ± 0.024,0.0049 ± 0.0014
GGAGACCUAUCUAUACUUCCUACUACCUCA,0.054 ± 0.013,
GGAGAGCGAUACUAUACAACCUACUACCUCA,0.249 ± 0.02,0.0132 ± 0.006
GGAGAGGAUACUAUAGAACCUACUACCUCA,0.166 ± 0.013,0.00475 ± 0.0023
GGAGAGGAUACUAUACGACCUACUACCUCA,0.121 ± 0.0093,0.117 ± 0.05
GGAGACGAAACUAUACAACCUACUACCACA,0.219 ± 0.031,0.00352 ± 0.0032
GGAGACCAUACUAUACAACCUACUACUCUCA,0.331 ± 0.028,0.00773 ± 0.0036
GGAGAGGAUACUUUACAAGCUACUACCUCA,0.149 ± 0.014,0.00384 ± 0.0021
GGAGAGGAUACUAUACAACCUACUAUCUCA,0.131 ± 0.012,0.081 ± 0.036
GGAGAGGAUACUAUACAACUACUACCUCA,0.0329 ± 0.0041,0.00869 ± 0.0042
GGAGAGGAUACUAUACAACCUACUUGCUCA,0.00476 ± 0.0029,0.00478 ± 0.0023
GGAGUGGAUACUAUACAACGUACUUCCUCA,0.0153 ± 0.0037,0.00364 ± 0.0017
GGAGACGAUACUAUACAACCUACUACCGUCA,0.125 ± 0.023,0.00873 ± 0.0037
GGAGAGGAUACUAUACUACCUACUUCCUCA,0.0617 ± 0.016,0.00269 ± 0.002
GGAGUGGAUACAAUACAACCUACUAGCUCA,0.0614 ± 0.0087,0.00216 ± 0.0014
GGAGUGGAGACUAUACAACCUACUACCUCA,0.212 ± 0.029,0.0807 ± 0.031
GGAGACCUAUCUAAAGAACCUACUACCUCA,0.0183 ± 0.0054,
